DUSP3 inh = VHR1 phosphatase inhibitors, primary screen, biochemical, colorimetric, HTS; Dual specificity protein phosphatase 3 (Homo sapiens), P51452; recombinant VHR phosphatase, colorimetric substrate read-out; inhibition, % at 20 µM; actives 0.7% (n = 50,000); in the data active = inhibition above about 60%
Target sequence (P51452 whole entry, looked up): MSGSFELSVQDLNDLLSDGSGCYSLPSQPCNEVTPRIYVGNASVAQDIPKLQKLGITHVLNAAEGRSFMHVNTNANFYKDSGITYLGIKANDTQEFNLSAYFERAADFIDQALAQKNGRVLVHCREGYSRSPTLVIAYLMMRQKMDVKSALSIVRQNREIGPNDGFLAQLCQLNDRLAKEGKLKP
Active calls of the source: *. This excerpt belongs to a sample that is enriched for hits.

SMILES	DUSP3 inh
O=C1NC(=S)N(c2cccc(Br)c2)C(=O)/C1=C/c1ccc(-c2ccccc2C(=O)O)o1	80*
COc1cccc(OCCCCOc2ncnc3ccccc23)c1	-16
CCN(CC)c1ccc(Nc2nc(-c3sc(N)nc3C)cs2)cc1	101*
O=C1NCC(c2ccccc2)C1C(=O)N/N=C\c1cc(O)c(Br)cc1Br (stereo unspecified)	7
O=C(Nc1ccc(-c2nc3ccccc3s2)c(O)c1)c1ccc(Cl)cc1Cl	1
CC(=O)OC1=NN(c2ccccc2)CC1	-3
Nc1ccc(Oc2ccc(N)cc2)cc1	10
Clc1ccc(CSc2nnnn2-c2ccccc2)cc1	-10
N#Cc1cc2[nH]c3ccccc3c2n(-c2ccc([N+](=O)[O-])cc2)c1=O	-14
COCc1cc(=O)n2[nH]c(-c3ccc(Br)cc3)cc2n1	8
CCOC(=O)c1c(NC(=O)Oc2ccccc2)sc2c1CCC(C)C2 (stereo unspecified)	-7
COc1ccccc1NC1=C(Cl)C(=O)N(c2cccc(Cl)c2Cl)C1=O	-5
Cc1cccc(Nc2nc(Nc3cccc(C)c3)nc(SC(=S)N3CCOCC3)n2)c1	-3
CCOc1ccc(S(=O)(=O)N(CC(=O)NC2CCCCC2)c2ccc(C)cc2)cc1	90*
O=C(NC(c1ccccc1)c1ccccc1)C(Sc1ccccc1)c1ccccc1 (stereo unspecified)	-10
O=C1CC(=O)N(c2ccccc2)C(=S)N1	4
COc1ccc(CCN2C(=O)CSC2c2ccccc2[N+](=O)[O-])cc1OC (stereo unspecified)	-34
NC(=O)c1ccccc1NC(=O)c1cc2ccccc2o1	7
Cc1cccc(NC(=O)C2C(c3ccccc3)C=CC(c3ccccc3)C2C(=O)O)c1C (stereo unspecified)	98*
COc1cccc(-n2c(/C=C/c3c(C)[nH]c4ccccc34)nc3ccccc3c2=O)c1	76*
O=C1NC(=S)N(c2ccc(F)cc2)C(=O)/C1=C/c1cc(Cl)c(O)c(Cl)c1	78*
O=C1CC(c2ccccc2)CC2=C1C(c1cccc(Cl)c1Cl)Nc1ccccc1N2 (stereo unspecified)	2
c1ccc(-n2nnnc2SCc2cccc(CSc3nnnn3-c3ccccc3)n2)cc1	12
COc1ccc(C=NC2=NN(c3ccccc3)CC2)cc1	22
COc1cc(C(=O)N2c3ccccc3-c3c(ssc3=S)C2(C)C)cc(OC)c1OC	10
SMILES	DUSP3 inh
Cn1c(=O)c2c(nc(Sc3nc4ccccc4n3Cc3ccccc3)n2C)n(C)c1=O	-13
CN(C)c1ccc(/C=C/C=C/c2cc[n+](CCCS(=O)(=O)[O-])cc2)cc1	100*
O=C(/C=C/c1ccccc1OCc1ccccc1)c1cccc(Br)c1	-1
Cc1ccccc1NC(=O)CC1CCCCC1	39
Cc1ccccc1C(=O)Nc1cccc(NC(=O)c2ccc(-c3cccc(Cl)c3)o2)c1	-2
Cc1ccc(C2/C(=C(/O)c3ccccc3)C(=O)C(=O)N2CC2CCCO2)cc1 (stereo unspecified)	-1
COc1ccccc1N(CC(=O)Nc1ccc(C)c(C)c1)S(=O)(=O)c1ccccc1	-33
O=C1C=CC(=O)C(/C(=C/NCc2ccccc2)[N+](=O)[O-])=C1	86*
COc1ccc(C(=O)N2CCN(Cc3ccc(Cl)cc3)CC2)cc1OC	3
O=C(NCc1ccccc1)c1ccc(S(=O)(=O)c2ccccc2)cc1	1
COc1cccc(C(=O)Nc2cc(-c3nc4cc(Cl)cc(Cl)c4o3)ccc2C)c1	-10
Nn1cnc2scc(-c3ccccc3)c2c1=O	-36
CCn1cc(C(=O)O)c(=O)c2cc([N+](=O)[O-])ccc21	3
O=C(Nc1ccc(O)c(-c2nc3ccccc3s2)c1)c1ccc2c(c1)OCCO2	-4
COc1cccc(N2C(=O)NC(=O)/C(=C/C=C/c3ccccc3[N+](=O)[O-])C2=O)c1	21
O=C1C=CC(=O)c2c1c(-c1ccccc1)nn2-c1ccccc1	86*
Cc1cc(C)c(C(=O)/C(=C/c2ccco2)c2ccccc2)c(=O)[nH]1	8
O=C(Nc1ccc(Cl)c(-c2nc3ccccc3s2)c1)c1ccc([N+](=O)[O-])o1	32
CC(C)=C1C(=O)NN(c2cccc(Br)c2)C1=O	81*
COC(=O)c1ccc(COc2ccc3c(-c4ccccc4)cc(=O)oc3c2C)cc1	-7
Clc1cc2c(cc1CSc1nnnn1-c1ccccc1)OCO2	112*
